ClpP mod – qHTS Assay for Activators of ClpP. ATP-dependent Clp protease proteolytic subunit (Bacillus subtilis (strain 168)), P80244. purified B. subtilis ClpP, FRET peptide cleavage, 20 min. Potency, µM (highest dose often 57.5 µM). 340,000 tested, 1.9% active. AID 651965, 2013; active = well fitted falling curve with a large enough effect; inconclusive = small, poorly fitted or top-dose-only effect; inactive = no such curve, though single readings can be large or run the other way; also: the source files actives as falling curves though it sought activators and does not explain the sign; nearly all actives have a fitted effect of over 65% in size
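Buffer: 100 mM Tris/HCl pH8, 100 mM KCl, 0.05% low protease BSA, 2.5% glycerol, 0.01% Tween-20. ClpP 10 microg/mL final; 20 min RT; delta FRET normalized to ADEP and DMSO controls.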
TDP1 inh – qHTS Assay for Inhibitors of Tyrosyl-DNA Phosphodiesterase (TDP1); Tyrosyl-DNA phosphodiesterase 1 (Homo sapiens), Q9NUW8; recombinant TDP1, AlphaScreen DNA substrate cleavage; Potency, µM (series often up to 130 µM), hits mostly inhibitors; 350,000 tested, 0.28% active; also: nearly all actives have a fitted effect of over 40% in size
Target sequence (Q9NUW8 whole entry, looked up): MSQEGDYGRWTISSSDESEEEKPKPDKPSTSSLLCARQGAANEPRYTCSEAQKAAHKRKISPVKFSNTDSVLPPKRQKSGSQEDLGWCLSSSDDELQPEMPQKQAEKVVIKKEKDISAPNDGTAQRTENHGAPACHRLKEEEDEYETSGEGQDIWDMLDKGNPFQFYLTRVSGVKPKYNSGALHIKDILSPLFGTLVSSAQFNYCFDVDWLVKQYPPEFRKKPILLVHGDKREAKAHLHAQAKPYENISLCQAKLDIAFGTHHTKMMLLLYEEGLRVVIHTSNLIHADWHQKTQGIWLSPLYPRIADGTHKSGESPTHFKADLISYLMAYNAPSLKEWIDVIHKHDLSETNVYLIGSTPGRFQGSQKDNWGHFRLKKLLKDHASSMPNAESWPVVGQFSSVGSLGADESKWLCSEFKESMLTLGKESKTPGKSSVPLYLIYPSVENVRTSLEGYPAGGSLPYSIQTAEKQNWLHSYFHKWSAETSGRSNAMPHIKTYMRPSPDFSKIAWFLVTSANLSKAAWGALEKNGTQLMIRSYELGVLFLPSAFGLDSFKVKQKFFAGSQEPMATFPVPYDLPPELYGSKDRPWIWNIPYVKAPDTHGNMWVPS
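E. coli-derived human Tdp1, 1 nM final. Cpd preinc 15 min RT; substrate 15 nM final, 5 min RT; AS bead mix 10 ug/ml final, 10 min RT. Signal loss = tyrosine-FITC cleavage. No-enzyme wells = max signal.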
TDP1 cell CPT – qHTS for Inhibitors of human tyrosyl-DNA phosphodiesterase 1 (TDP1): qHTS in cells in presence of CPT | chicken DT40 Tdp1-/-;hTDP1 cells + 20 nM CPT, ATP luminescence, 48 h | Potency, µM (doses to about 46.2 µM), actives largely listed as inhibitors | 420,000 tested, 12% active | AID 686979, 2013; also: nearly all actives have a fitted effect of over 55% in size
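Chicken DT40 Tdp1-/- cells complemented with human TDP1, 400 cells/well, exposed to compounds plus 20 nM camptothecin for at least 48 h at 37 C; viability read as ATP content by CellTiter-Glo luminescence.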
DT40 TDP1 no CPT – qHTS for Inhibitors of human tyrosyl-DNA phosphodiesterase 1 (TDP1): qHTS in cells in absence of CPT | DT40 Tdp1-/- hTDP1 cells, no CPT, ATP luminescence, 48 h | Potency, µM (series often up to 46.2 µM), hits mostly inhibitors | 420,000 tested, 15% active; also: nearly all actives have a fitted effect of over 55% in size
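Luminescent ATP content (CellTiter-Glo) served as the growth readout. Knockout chicken DT40 cells expressing human TDP1 were exposed to compounds without camptothecin for a minimum 48 hr at 37 °C.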
A number is an active result; 0 = inactive; ? = inconclusive; - = no result given; [ ] = dose if it differs, or a comment. Shown are actives, neighbours in structure and some others; about 17% of the full set was active somewhere. Unless noted, calls follow the shape of the dose curve; as a rule, active = well fitted curve in the direction sought with a large enough effect; inconclusive = small, poorly fitted or top-dose-only effect, or another doubt; inactive = no such curve, though single readings can be large; an effect the other way counts as inactive or inconclusive.

SMILES	ClpP mod	TDP1 inh	TDP1 cell CPT	DT40 TDP1 no CPT
C=C(C1=CCN(S(=O)C(C)(C)C)[C@@H]1CCO)c1ccccc1 (stereo not given in full)	0	-	7.3µM	23µM
CN1CCC(N(C)CC(=O)Nc2cccc(Oc3ccccc3)c2)CC1	0	0	0	0
CCN(CC)C(=O)Cn1cc(C(=O)C(=O)Nc2ccc3c(c2)OCCO3)c2ccccc21	0	0	18µM	23µM
COc1ccc(-c2cn[nH]c2-c2ccc(OCc3ccc(F)cc3)cc2O)cc1OC	-	-	21µM	23µM
CCC(C)Sc1cc(-c2nc3ccccn3c2NC2CCCCC2)ccc1OC (stereo not given)	0	0	12µM	15µM
CCOC(=O)c1c(C)[nH]c(C(=O)N(C)CC(=O)Nc2ccc(OCC)c(OCC)c2)c1C	0	-	0	?
O=C1c2[nH]nc(-c3ccccc3O)c2C(c2cccc(Br)c2)N1Cc1ccncc1 (stereo not given)	0	0	2.9µM	1.2µM
COC(=O)C1CCN(Cc2cn(Cc3ccccc3)nc2-c2cc3ccccc3o2)CC1	0	0	?	26µM
CC1CCc2nc(NC(=O)c3ccco3)sc2C1 (stereo not given)	0	0	?	?
Cn1nc(CC(=O)NC2CCCCCC2)c2ccccc2c1=O	0	0	18µM	18µM
NC(=S)N=Nc1c(O)n(Cc2ccc(Br)cc2)c2ccccc12	0	0	5.17µM	4.61µM
CC1(C(=O)NS(=O)(=O)c2ccc(Cl)cc2)CCN1C(=O)C1CC1 (stereo not given)	0	-	0	0
OCCN(CCO)c1ncnc2c1sc1nc(N3CCOCC3)c3c(c12)CCCC3	?	0	16.4µM	18.4µM
O=C(O)C1CCN(C(=O)c2ccccc2N2C(=O)[C@@H]3Cc4c([nH]c5ccccc45)C(c4cccc(Cl)c4)N3C2=O)CC1 (stereo not given in full)	0	-	0	0
Cc1ccc(-n2c(=O)c3ccc(C(=O)NCc4ccccc4Cl)cc3n(CC(N)=O)c2=O)cc1	0	0	?	?
COc1ccc(-c2csc(NC(=O)CS(=O)(=O)c3ccccc3)n2)cc1	-	-	?	23µM
COc1cc(Cl)cc(/C=C/c2ccc3ccccc3n2)c1OC(C)=O	25µM	0	?	?
Cc1ccc(NC(=O)Nc2ccon2)cc1	0	0	0	0
O=C(CSc1nc(-c2ccco2)cc(C(F)(F)F)n1)Nc1ccc(C(=O)N2CCCCC2)cc1	0	0	7.31µM	6.51µM
O=C(CCc1nnc2n(Cc3ccccc3Cl)c(=O)c3ccccc3n12)Nc1ccc(F)c(F)c1	0	0	23µM	21µM
CC(Sc1ccccc1)C(=O)NCC(c1ccco1)N1CCCCC1 (stereo not given)	0	0	0	?
CC1=NN(C(N)=S)C(=O)C1N=Nc1cccc2ccccc12 (stereo not given)	-	0	-	-
CCC(Sc1nc2cc3c(cc2c(=O)n1Cc1ccco1)OCO3)C(=O)Nc1ccccc1OC (stereo not given)	0	0	8.2µM	8.2µM
CC(C)CN(C(=O)CCc1ccccc1Cl)c1c(N)n(Cc2ccccc2)c(=O)[nH]c1=O	0	0	0	0
COC(=O)c1ccc(OC(=O)CN2C(=O)c3ccccc3C2=O)cc1	0	-	0	0
SMILES	ClpP mod	TDP1 inh	TDP1 cell CPT	DT40 TDP1 no CPT
CCOc1ccccc1C(=O)Nc1nc2c(s1)CC(C)CC2 (stereo not given)	0	0	?	21µM
COc1cccc(/C=N/Nc2nc(Nc3ccccc3)nc(-n3nc(C)cc3C)n2)c1O	0	0	0.82µM	0.581µM
COc1ccc(NC(=O)NCc2ccccn2)c(OC)c1	0	0	0	0
CC(=O)Nc1cccc(C(=O)NCc2ccc3c(c2)CCN3C(=O)c2ccccc2)c1	0	0	?	?
C/C(=N\NC(=O)c1[nH]c2c([N+](=O)[O-])cc(C)cc2c1-c1ccccc1)c1cccnc1	0	0	26µM	15µM
C#CCNC(=O)C[C@@H]1C[C@@]2(C(=O)OCC)CCCC=C2N(Cc2ccc3c(c2)OCO3)C1=O	0	-	0	0
C[C@H]1CN([C@@H](C)CO)C(=O)c2cc(C#CCC3CCCC3)cnc2O[C@@H]1CN(C)C(=O)CC1CC1	0	-	?	?
COc1ccc(CN(C)c2ncnc3sccc23)c(OC)c1OC	0	-	11.6µM	20.6µM
COc1ccc(Cc2c(-c3ccc(C#N)cc3)nc3c4ccccc4ccn23)c(C)c1	0	-	?	?
O=C(Nc1ccc2nc(SCC(=O)N3CCc4ccccc43)sc2c1)c1ccccc1	8.9µM	0	5.8µM	2.3µM
Cc1cccc(OCCC(=O)Nc2ccc(Cl)cc2F)c1	-	-	0	0
Cc1ccsc1C(=O)C1CCCN(Cc2cn(C)nc2-c2ccccc2)C1 (stereo not given)	-	0	?	?
COc1ccc(NS(=O)(=O)c2ccc(F)c(F)c2F)cc1S(=O)(=O)N1CCOCC1	0	0	0	0
COc1cccc(Nc2nc(-c3cccnc3)cs2)c1	0	0	?	?
Cc1ccc(NC(=O)COc2coc(CN3c4ccccc4CC3C)cc2=O)c(C)c1 (stereo not given)	0	0	?	13µM
COc1cc(-n2c(N)c(C(=O)NCc3ccco3)c3nc4ccccc4nc32)cc(OC)c1OC	0	0	?	?
Cc1cccc(OCc2ccc(-c3nc(C#N)c(N4CCC(C(N)=O)CC4)o3)o2)c1	0	0	16.4µM	?
COc1ccc(-c2ccc3oc(-c4ccc(OC)cc4)c(-c4cc(OC)c(OC)c(OC)c4)c3c2)cc1	0	-	0	0
Cc1ccc(C(=O)NC(=S)Nc2cccc(-c3nc4ccccc4s3)c2)cc1	0	0	?	0
Cc1ccc2c(Cl)c(Cc3ccccc3)c(=S)[nH]c2n1	0	-	?	?
NCc1ccccc1CC(=O)N[C@@H]1C(=O)N2C(C(=O)O)=C(CSc3nnnn3CC(=O)O)CS[C@H]12	-	-	0	0
CN[C@@H](C)C(=O)NC[C@H]1O[C@@H](n2cnc3c(N)ncnc32)[C@H](O)[C@@H]1O	0	0	0	0
Cn1nnnc1SCCCNCc1cc(Br)ccc1OCc1ccccc1F	0	0	16µM	16µM
Nc1c(C(=O)NCCN2CCOCC2)c2nc3ccccc3nc2n1-c1ccccc1	11µM	0	?	16µM
C/C(=N\NC(=O)C1CCCN(S(=O)(=O)c2ccccc2)C1)c1ccccn1 (stereo not given)	0	0	5.8µM	3.3µM
COc1ccccc1-c1ccc(SCc2cccc(F)c2)nn1	0	0	?	?
O=C1c2[nH]nc(-c3ccccc3O)c2C(c2ccccc2F)N1Cc1ccncc1 (stereo not given)	0	0	?	?
